Measurements taken from PubChem BioAssay (EPA / NIEHS).
“And” between values parts separate entries of the source, which are not always exact repeats. Equal entries are not always repeated. Some compounds were tested as several samples or in several runs, with calls that do not always agree. The source made the active and inactive calls. The calls were made as follows: active = hit-call score of the fitted dose curve at least 0.9, where 1 is the maximum; inactive = score below 0.9.

How the values were obtained:
[1] = read-out: serum amyloid A (SAA), SAA1 (gene 6288); assay: BSK_CASM3C_SAA: BioMAP Diversity Plus: CASM3C Assay for serum amyloid A (SAA) Biomarker Activity (AID 2283049); conditions: primary human coronary artery smooth muscle cells; actives raise or lower the signal
[2] = BSK_CASM3C_SRB: Viability Assessment in the BioMAP Diversity Plus: CASM3C Assay (AID 2283050); conditions: primary human coronary artery smooth muscle cells;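 also: cells exposed to compound for 24 h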
[3] = read-out: Thrombomodulin, THBD (gene 7056); assay: BSK_CASM3C_Thrombomodulin: BioMAP Diversity Plus: CASM3C Assay for Thrombomodulin Biomarker Activity (AID 2283051); conditions: primary human coronary artery smooth muscle cells; actives raise or lower the signal;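 also: thrombomodulin protein level measured by ELISA 24 h after dosing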
[4] = read-out: Tissue Factor, F3 (gene 2152); assay: BSK_CASM3C_TissueFactor: BioMAP Diversity Plus: CASM3C Assay for Tissue Factor Biomarker Activity (AID 2283052); conditions: primary human coronary artery smooth muscle cells; actives raise or lower the signal;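 also: cell surface tissue factor protein level read by ELISA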
[5] = read-out: Interferon-gamma inducible Protein 10 (IP10), CXCL10 (gene 3627); assay: BSK_hDFCGF_IP10: BioMAP Diversity Plus: hDFCGF Assay for Interferon-gamma inducible Protein 10 (IP10) Biomarker Activity (AID 2283053); conditions: primary human foreskin fibroblasts; actives raise or lower the signal
Summary of the method: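 Chemical-treated human skin fibroblasts (primary) were sampled at 24 h for IP-10 by ELISA. Both increases and decreases relative to DMSO were scored.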

[6] = read-out: Urokinase-type plasminogen activator receptor (uPAR), PLAUR (gene 5329); assay: BSK_CASM3C_uPAR: BioMAP Diversity Plus: CASM3C Assay for Urokinase-type plasminogen activator receptor (uPAR) Biomarker Activity (AID 2283054); conditions: primary human coronary artery smooth muscle cells; actives raise or lower the signal;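 also: cell-surface uPAR protein level quantified by ELISA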
[7] = read-out: Vascular cell adhesion molecule 1 (VCAM1), VCAM1 (gene 7412); assay: BSK_CASM3C_VCAM1: BioMAP Diversity Plus: CASM3C Assay for Vascular cell adhesion molecule 1 (VCAM1) Biomarker Activity (AID 2283055); conditions: primary human coronary artery smooth muscle cells; actives raise or lower the signal;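 also: VCAM-1 protein level quantified by ELISA on the cells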
[8] = read-out: Collagen III, COL3A1 (gene 1281); assay: BSK_hDFCGF_CollagenIII: BioMAP Diversity Plus: hDFCGF Assay for Collagen III Biomarker Activity (AID 2283056); conditions: primary human foreskin fibroblasts; actives raise or lower the signal
Summary of the method: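 ELISA read-out of collagen III from human skin fibroblast cultures sampled 24 h post-dosing. Values were derived by bidirectional fitting relative to the DMSO vehicle control.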

[9] = read-out: Epidermal growth factor receptor (EGFR), EGFR (gene 1956); assay: BSK_hDFCGF_EGFR: BioMAP Diversity Plus: hDFCGF Assay for Epidermal growth factor receptor (EGFR) Biomarker Activity (AID 2283057); conditions: primary human foreskin fibroblasts; actives raise or lower the signal
Summary of the method: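 Cell-based multiplexed assay in primary human foreskin fibroblasts. EGFR is read by ELISA 24 h after treatment and compared with DMSO controls.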

[10] = read-out: Interleukin-8 (IL8), CXCL8 (gene 3576); assay: BSK_hDFCGF_IL8: BioMAP Diversity Plus: hDFCGF Assay for Interleukin-8 (IL8) Biomarker Activity (AID 2283058); conditions: primary human foreskin fibroblasts; actives raise or lower the signal
Summary of the method: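 Cells used are human skin primary fibroblasts. Chemical is added, cultures run 24 h, then IL-8 is quantified by ELISA, and gain or loss versus DMSO control is fitted in both directions.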

[11] = BSK_hDFCGF_Proliferation: Cell Proliferation Assessment in the BioMAP Diversity Plus: hDFCGF Assay (AID 2283059); conditions: primary human foreskin fibroblasts;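 also: curves fitted for both rise and fall of signal versus DMSO baseline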
Summary of the method: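 Total protein read at 560 nm after 0.1% SRB staining of TCA-fixed human skin fibroblasts, […]. Activity is fitted in both directions relative to DMSO as baseline.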

[12] = read-out: Macrophage colony-stimulating factor (MCSF), CSF1 (gene 1435); assay: BSK_hDFCGF_MCSF: BioMAP Diversity Plus: hDFCGF Assay for Macrophage colony-stimulating factor (MCSF) Biomarker Activity (AID 2283060); conditions: primary human foreskin fibroblasts; actives raise or lower the signal
Summary of the method: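 Primary human foreskin fibroblasts dosed with chemical; 24 h later, M-CSF quantified by ELISA; curves fitted in both directions vs DMSO negative control.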

[13] = BSK_hDFCGF_SRB: Viability Assessment in the BioMAP Diversity Plus: hDFCGF Assay (AID 2283061); conditions: primary human foreskin fibroblasts;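 also: cells exposed to compound for 24 h before the read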
Summary of the method: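 Readout is SRB absorbance at 560 nm, reflecting total protein in parallel cultures of human foreskin fibroblasts harvested 24 h after chemical dosing. Activity was fitted bidirectionally relative to DMSO.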

[14] = read-out: TIMP metallopeptidase inhibitor 1 (TIMP1), TIMP1 (gene 7076); assay: BSK_hDFCGF_TIMP1: BioMAP Diversity Plus: hDFCGF Assay for TIMP metallopeptidase inhibitor 1 (TIMP1) Biomarker Activity (AID 2283062); conditions: primary human foreskin fibroblasts; actives raise or lower the signal
Summary of the method: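 Human skin fibroblasts (primary), hDFCGF system; compound exposure 24 h; TIMP-1 by ELISA; bidirectional fit vs DMSO negative control; overt cytotoxicity by SRB in parallel wells.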

[15] = read-out: Monokine induced gamma interferon (MIG), CXCL9 (gene 4283); assay: BSK_hDFCGF_MIG: BioMAP Diversity Plus: hDFCGF Assay for Monokine induced gamma interferon (MIG) Biomarker Activity (AID 2283063); conditions: primary human foreskin fibroblasts; actives raise or lower the signal
Summary of the method: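 Chemicals were added to primary human foreskin fibroblast cultures, which were sampled 24 h later. MIG levels were then quantified by ELISA and responses fitted in both directions relative to DMSO.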

[16] = read-out: Matrix Metallopeptidase 1 (MMP1), MMP1 (gene 4312); assay: BSK_hDFCGF_MMP1: BioMAP Diversity Plus: hDFCGF Assay for Matrix Metallopeptidase 1 (MMP1) Biomarker Activity (AID 2283064); conditions: primary human foreskin fibroblasts; actives raise or lower the signal
Summary of the method: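 MMP1 levels quantified by ELISA 24 h after dosing human dermal fibroblast cultures, with parallel SRB total-protein staining for overt cytotoxicity. Data fitted in both directions against DMSO baseline.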

[17] = read-out: Vascular cell adhesion molecule 1 (VCAM1), VCAM1 (gene 7412); assay: BSK_hDFCGF_VCAM1: BioMAP Diversity Plus: hDFCGF Assay for Vascular cell adhesion molecule 1 (VCAM1) Biomarker Activity (AID 2283065); conditions: primary human foreskin fibroblasts; actives raise or lower the signal;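 as to AC50: VCAM-1 protein level quantified by ELISA after 24 h chemical exposure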
Summary of the method: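 Human foreskin fibroblast primary cells, chemical exposure 24 h; VCAM-1 by ELISA; bidirectional fit, DMSO = negative control/baseline.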

[18] = read-out: Plasminogen activator inhibitor-1 (PAI1), SERPINE1 (gene 5054); assay: BSK_hDFCGF_PAI1: BioMAP Diversity Plus: hDFCGF Assay for Plasminogen activator inhibitor-1 (PAI1) Biomarker Activity (AID 2283066); conditions: primary human foreskin fibroblasts; actives raise or lower the signal
Summary of the method: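 Human skin fibroblast cultures receive chemical for 24 h before PAI-1 is measured by ELISA; signal changes are fitted bidirectionally against DMSO-treated wells.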

[19] = read-out: Intercellular Adhesion Molecule 1 (ICAM1), ICAM1 (gene 3383); assay: BSK_KF3CT_ICAM1: BioMAP Diversity Plus: KF3CT Assay for Intercellular Adhesion Molecule 1 (ICAM1) Biomarker Activity (AID 2283067); conditions: primary human keratinocytes with fibroblasts; actives raise or lower the signal
Summary of the method: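 ICAM-1 levels are measured by ELISA 24 h after dosing a primary human co-culture of keratinocytes and foreskin fibroblasts. Activity in either direction is fitted relative to DMSO vehicle.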

[20] = read-out: Interferon-gamma inducible Protein 10 (IP10), CXCL10 (gene 3627); assay: BSK_KF3CT_IP10: BioMAP Diversity Plus: KF3CT Assay for Interferon-gamma inducible Protein 10 (IP10) Biomarker Activity (AID 2283068); conditions: primary human keratinocytes with fibroblasts; actives raise or lower the signal
Summary of the method: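 Human keratinocyte plus foreskin fibroblast primary co-culture exposed to test chemical for 24 h; IP-10 measured by ELISA. Concentration-response fitted bidirectionally against DMSO control as baseline.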

Measured: AC50

O=C(O)C(Cl)(Cl)Cl
inactive: all assays above

COc1cc(-c2ccc(N)c(OC)c2)ccc1N
inactive: [1] | [2] | [3] | [4] | [5] | [6] | [7] | [8] | [9] | [10] | [12] | [13] | [14] | [15] | [16] | [17] | [18] | [19] | [20]
active: [11] 13.2 µM and 4.28 µM | [12] 9.49 µM | [16] 20 µM | [17] 19.2 µM

ClC(Cl)=C(Cl)C(Cl)=C(Cl)Cl
active: [3] 0.0235 µM | [7] 20 µM | [8] 20 µM | [11] 29.4 µM | [14] 20 µM | [16] 32 µM | [18] 435 nM | [19] 32.4 µM | [20] 36.3 µM
inactive: all other assays above

BrCCBr
inactive: all assays above

CC12CC1(C)C(=O)N(c1cc(Cl)cc(Cl)c1)C2=O (stereo not given)
inactive: all assays above

COP(=S)(OC)Oc1ccc(Sc2ccc(OP(=S)(OC)OC)cc2)cc1
active: [3] 12.6 µM | [11] 20 µM | [18] 382 nM | [20] 20 µM
inactive: all other assays above

Nc1cccc2ccccc12
active: [3] 15.2 µM | [5] 31.6 µM | [8] 27.1 µM | [11] 13.6 µM | [12] 20 µM | [13] 32 µM | [14] 27.7 µM | [16] 33.1 µM | [17] 25.9 µM | [18] 20000 nM
inactive: all other assays above

COC(=O)c1sccc1S(=O)(=O)NC(=O)Nc1nc(C)nc(OC)n1
inactive: all assays above

O=C(O)C(F)(F)C(F)(F)C(F)(F)C(F)(F)C(F)(F)C(F)(F)C(F)(F)C(F)(F)C(F)(F)C(F)(F)F
inactive: [1] | [2] | [3] | [4] | [6] | [7] | [9]
active: [3] 0.141 µM | [5] 6.56 µM and 4.76 µM and 4.7 µM | [8] 17.1 µM and 5.73 µM and 3.66 µM | [9] 835 nM and 906 nM | [10] 13.1 µM and 6.18 µM and 6.3 µM | [11] 4.01 µM and 2.28 µM and 2.17 µM | [12] 10.8 µM and 5.03 µM and 4.97 µM | [13] 9.04 µM and 5.23 µM and 5.22 µM | [14] 9.33 µM and 5.14 µM and 5.31 µM | [15] 11.5 µM and 4.94 µM and 5.08 µM | [16] 6.98 µM and 5.59 µM and 6.54 µM | [17] 11.7 µM and 3.07 µM and 4.25 µM | [18] 10.7 µM and 5.61 µM and 5.09 µM | [19] 12.9 µM and 5 µM and 4.73 µM | [20] 6.91 µM and 5.45 µM and 5.25 µM

CC(C)c1ccc(CO)cc1
inactive: all assays above

CCCCC(CC)CO[N+](=O)[O-] (stereo not given)
active: [2] 33.6 µM | [6] 3.05 µM | [7] 34.1 µM | [19] 30.9 µM | [20] 30.2 µM
inactive: all other assays above
